Among all 300,000 compounds or so, about 37,000 (12%) were called active. The list comes from a sample in which actives are over-represented; it also holds similar structures and randomly drawn compounds. Unmarked numbers belong to inactive results. Cut-off read from the data, not from the text of the source: active = max response mostly above about 13% (no sharp cut-off); inactive = mostly below about 14%.

60 molecules from PubChem BioAssay AID2314 (National Center for Advancing Translational Sciences (NCATS), 2010) can be followed below.

The test can be described thus: Cycloheximide Counterscreen for Small Molecule Inhibitors of Shiga Toxin. Note: read at 38.3 µM for the half of the compounds with a filed dose; 0% is about no effect. The settings on record: cell reporter, cycloheximide protein synthesis inhibition counterscreen; hits give high values.
As to `CCOc1ccc(S(=O)(=O)Nc2nc3cc(OC)ccc3s2)cc1`, the max response was -4.35%. In the case of `CCCC(=O)Nc1ccc2c(c1)nc(CCNC(=O)c1ccco1)n2C` it was -0.909%; in that of `Cc1cccc(C(=O)OCC(=O)Nc2sc3c(c2C#N)CCC3)c1`, -3.19%. In the case of `CCOC(=O)c1cccc(NS(=O)(=O)c2c(C(=O)N3CCCCCC3)c(C)n(C)c2C)c1` it was 1.94%; in that of `Cc1ccc(CNC(=O)CC2Sc3ccccc3NC2=O)cc1` (stereo not given), -1.23%. Consider `CC(C)CNC(=S)NC(=O)c1ccc(Cl)cc1`, for which the max response was 34.2% (active).

As for `CCOC(=O)n1c(SCC(=O)N(CC)CC)nc2ccccc21`, the max response was 0.246%. In the case of `COc1ccc(C(=O)NC2(C(F)(F)F)NC(=O)N(CCCc3ccccc3)C2=O)c(OC)c1OC` (stereo not given) it was 10.5%; in that of `CCN(CCCNC(=O)c1ccc2c(c1)NC(=O)CN2C)c1cccc(C)c1`, -2.58%; in that of `CCOc1cc(/C=C/c2nc3ccccc3c(=O)[nH]2)cc(Br)c1OC`, 2.32%. With `CCN(CC)S(=O)(=O)c1ccc(NC(=O)c2cnc(C)cn2)cc1`, the max response was 0.654%. With `CN1CCN(c2ccc([N+](=O)[O-])c(Sc3nc4ccccc4[nH]3)c2)CC1`, the max response is -2.61%. The same measure for `Fc1ccc(CNc2nc3ccccc3n3nnnc23)cc1`: 13.3% (active). The same measure for `COC(=O)c1ccccc1N=Nc1c(C)[nH][nH]c1=O`: -1.54%; for `COc1ccc(CCNC(=O)CN(C)S(=O)(=O)c2ccc3nc(C)sc3c2)cc1OC`: -1.23%; for `CS(=O)(=O)C1=NN2C(=N)/C(=C\c3ccc(OCCOc4ccccc4)cc3)C(=O)N=C2S1`: 8.57%. Turning to `COCC1CCCN(Cc2cn[nH]c2-c2cc3ccccc3o2)C1` (stereo not given), the max response is 7.39%.

As to `Cc1nc([N+](=O)[O-])cn1CC(=O)Nc1ccc(Cl)cc1`, the max response was -1.69%.

`C=CCn1c(SCC(=O)NCCCO)nc2sc3c(c2c1=O)CCC3`: the max response was -2.04%.

As for `CCS(=O)(=O)N1CCC(N2CCN(c3ccccc3)CC2)CC1`, the max response is -2.51%. The same measure for `O=[N+]([O-])c1cc([N+](=O)[O-])c(Oc2cc(F)cc(F)c2F)cc1NN1CCCCC1`: 0.495%; for `O=C(COC(=O)/C=C/c1ccc(S(=O)(=O)N2CCCCCC2)cc1)NCc1ccccc1Cl`: 0.471%; for `O=C(NCCCn1ccnc1)C(=O)c1cn(CC(=O)N2CCCCCC2)c2ccccc12`: 10.1%.

For `S=C(NCc1ccco1)Nc1ccc2c(c1)OCCO2`, the max response is 69.9% (active). In the case of `Cc1ccc(C2C(C#N)C(C#N)N3CCCN23)cc1` (stereo not given) it was 14.4%; in that of `O=c1c2ccccc2ncn1/N=C/c1ccccc1`, 40.3% (active); in that of `CCOC(=O)CSc1nnc(-c2ccc([N+](=O)[O-])cc2)o1`, -0.444%. In the case of `COc1ccc(CN2CCNC(=O)C2CC(=O)NCc2cn[nH]c2-c2ccccc2)c(F)c1` (stereo not given) it was -3.59%. In the case of `Cc1nn(C)cc1/C=C1\CCC/C(=C\c2cn(C)nc2C)C1=O` it was 18.2% (active); in that of `COc1ccc(CN2CCN(C(=O)CCC(=O)Nc3nnc(C(C)C)s3)CC2)cc1F`, -9.15%; in that of `COc1cccc(-c2cccc(NC(=O)C3CCN(C4CCC4)CC3)c2)c1`, -2.09%.

As to `COc1cccc(CNC(=O)c2n[nH]c3ccccc23)c1`, the max response was 27.4%. The same measure for `Cc1cc(Cl)ccc1OCc1nc(-c2ccncc2)no1`: 35.5% (active); for `COc1ccc(OC)c(NC(=O)C2CCCN2S(=O)(=O)c2cccc3nsnc23)c1` (stereo not given): 12.5%; for `O=c1[nH]nc(SCCS(=O)(=O)c2ccc(F)cc2)n1-c1ccccc1C(F)(F)F`: -1.24%. In the case of `Cc1nnc(SCC(=O)N/N=C/c2cn(-c3ccccc3)nc2-c2ccc(F)cc2)n1-c1ccccc1` it was 10.2%; in that of `CC(C)N1CCc2c(sc(NC(=O)Cc3ccccc3)c2C#N)C1`, 1.8%; in that of `Cc1ccccc1C(CC(=O)c1cccs1)C(C#N)C#N` (stereo not given), 58.6% (active).

Take `O=C(NC(=S)Nc1ccc2oc(=O)ccc2c1)c1ccc(-c2cccc(Cl)c2Cl)o1`: the max response is 6.87%. In the case of `N#CC(C#N)=CN=c1ccn(Cc2ccc(Cl)cc2Cl)cc1` it was -0.809%; in that of `CC1CCc2sc3nc(N4CCN(CCO)CC4)n4ncnc4c3c2C1` (stereo not given), 22.8% (active).

`Cc1ccc(S(=O)(=O)N(Cc2cc3ccccc3[nH]c2=O)CC2CCCO2)cc1` (stereo not given): the max response is -1.24%. Regarding `CCc1ccc(NC(=O)Cn2nnc(C(=O)NCc3ccc(OC)cc3)c2N)cc1`, the max response is -3.14%. The same measure for `O=C(CSCc1ccc(Cl)cc1)N1CCN(Cc2ccc3c(c2)OCO3)CC1`: 10.5%; for `CCc1ccc(C2N3CC4([N+](=O)[O-])CN2CC([N+](=O)[O-])(C3)C4(C)C)cc1` (stereo not given): -2.16%; for `CN(CC(=O)Nc1ccc(F)cc1)CC(=O)Nc1ccc(Cl)c(S(=O)(=O)N2CCOCC2)c1`: -2.41%. The same measure for `C=CCSc1nsc(NC(=O)Nc2cccc(C(C)=O)c2)n1`: 15.7% (active); for `CC(=O)N1CCN(CC(=O)Nc2ccc(SC(F)F)cc2)CC1`: -7.31%; for `Cc1ccc(S(=O)(=O)NCC(=O)N2CCN(c3ccccn3)CC2)cc1`: -5.16%. As for `COC(=O)c1sc(-c2ccc(C(C)(C)C)cc2)cc1NC(=O)/C=C/C(=O)O`, the max response was 45.7% (active). In the case of `CCOCCCNC(=O)C1(O)c2cc(Br)ccc2NC(=O)N1c1ccc(C)c(C)c1` (stereo not given) it was -2.74%; in that of `NC(=O)NC(=O)CSc1nc2cc([N+](=O)[O-])ccc2n1-c1cccc(C(F)(F)F)c1`, -1.36%; in that of `Nc1c(NCCc2ccccc2)c2ccccc2oc1=O`, 23.7% (active). In the case of `Cc1nc(N2CCOCC2)nc2c1CCCC2` it was 9.25%; in that of `CCC(C)(C)NC(=O)C(c1ccc(OC)cc1)N(C(=O)CCC(=O)Nc1cc(C)on1)c1ccc(OC)cc1OC` (stereo not given), -1.05%; in that of `Cc1cc(OCCCN2CCN(Cc3ccccc3)CC2)ccc1[N+](=O)[O-]`, 2.14%. The same measure for `CNC(=O)COC(=O)c1cc(-c2ccc(OC)cc2)nc2ccccc12`: 10.9%; for `O=C(Nc1cccnc1)c1cccc(S(=O)(=O)N2CCCC2)c1`: 3.36%. Consider `COc1ccccc1N=Nc1c(O)[nH]c(=S)[nH]c1=O`, for which the max response is 18.5% (active). With `Cc1ccnc(NC(=O)CCCOc2ccccc2)c1`, the max response was 9.11%.
